From PubChem BioAssay (NCATS)
Inconclusive results are not listed. The source made the active and inactive calls. Calls follow the shape of the dose curve; as a rule, active = well fitted inhibition curve with a large enough effect; inconclusive = small, poorly fitted or top-dose-only effect; inactive = no such curve, though single readings can be large or run the other way.

target: Cytochrome P450 3A7 (Homo sapiens) (UniProt P24462); experiment: Cytochrome P450 family 3 subfamily A member 7 (CYP3A7) small molecule antagonists: luciferase biochemical qHTS assay (AID 1963596); conditions: P450-Glo CYP3A7 enzyme luminescence, 1 h; series mostly up to 57.4 µM; activity change, negative = inhibition: at the top concentration; also: nearly all actives have a fitted effect of over 40% in size
In short: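 Luminescence from luciferin released by CYP3A7 from a proluciferin substrate, read 20 min after detection reagent. Compound and enzyme-substrate mix sat 10 min before NADPH regeneration solution; reaction ran 1 h at room temperature.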
% is scaled to controls: 0 for no effect and ±100 for the full control effect.

Sequence of Cytochrome P450 3A7 (Homo sapiens) (P24462 whole entry, looked up): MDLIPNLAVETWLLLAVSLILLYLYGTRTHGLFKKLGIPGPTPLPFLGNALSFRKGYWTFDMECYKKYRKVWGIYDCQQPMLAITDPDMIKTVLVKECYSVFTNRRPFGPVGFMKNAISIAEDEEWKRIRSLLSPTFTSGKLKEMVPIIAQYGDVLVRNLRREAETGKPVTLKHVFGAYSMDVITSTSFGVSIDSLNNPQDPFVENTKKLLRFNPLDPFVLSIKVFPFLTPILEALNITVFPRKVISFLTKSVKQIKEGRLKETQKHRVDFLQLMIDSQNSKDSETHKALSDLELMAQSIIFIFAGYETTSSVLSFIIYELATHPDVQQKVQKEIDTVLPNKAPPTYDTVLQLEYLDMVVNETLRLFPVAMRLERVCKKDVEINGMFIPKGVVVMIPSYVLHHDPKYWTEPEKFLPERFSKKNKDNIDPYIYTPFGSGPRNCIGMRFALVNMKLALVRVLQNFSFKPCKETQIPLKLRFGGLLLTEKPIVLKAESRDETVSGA

Row | Compound | activity change, negative = inhibition
1 | C[C@H](NC(CCc1ccccc1)C(=O)O)C(=O)N1CCC[C@H]1C(=O)O (stereo partly specified) | -3.06% (inactive)
2 | CCc1cccc(CC)c1NC(=O)CN(CC(=O)O)CC(=O)O | 21.6% (inactive)
3 | O=C1Nc2cc(Cl)ccc2Oc2ccccc21 | -15.4% (inactive)
4 | O=C(NCN1CCOCC1)c1cnccn1 | -2.01% (inactive)
5 | O=C(O)[C@H](O)[C@@H](O)[C@H](O[C@@H]1O[C@H](CO)[C@H](O)[C@H](O)[C@H]1O)[C@H](O)CO | 35.3% (inactive)
6 | COc1cc(C(=O)N2CCOCC2)cc(OC)c1OC | 0.438% (inactive)
7 | N[C@H]1C(O)O[C@H](CO)[C@@H](O)[C@@H]1O (stereo partly specified) | -4.98% (inactive)
8 | Cc1ccc(S(=O)(=O)NC(=O)NC2CCCCC2)cc1 | 5.24% (inactive)
9 | CCCCCC(N)=O | -1.97% (inactive)
10 | OC1C(O)C(O)C(O)C(O)C1O (stereo unspecified) | -13.9% (inactive)
11 | CCN1CCCC1=O | -7.56% (inactive)
12 | Cc1c(C(C)C)c(=O)n(-c2ccccc2)n1C | 1.55% (inactive)
13 | COc1cc2c3cc1Oc1cc(ccc1O)C[C@@H]1c4c(cc(OC)c(O)c4Oc4ccc(cc4)C[C@@H]3N(C)CC2)CC[N+]1(C)C | -0.98% (inactive)
14 | CC(=O)OCC(=O)NCCCOc1cccc(CN2CCCCC2)c1 | 6.19% (inactive)
15 | O=C(O)CCCCC1CCSS1 (stereo unspecified) | -1.52% (inactive)
16 | NC(CO)(CO)CO | -15.5% (inactive)
17 | CC1(C)OC(=O)Nc2ccc(Br)cc21 | -17.2% (inactive)
18 | CC(=O)NCCCCCC(=O)O | 27.2% (inactive)
19 | CCN(CC)CC1CCCCN1CC(=O)N1c2ccccc2C(=O)Nc2cccnc21 (stereo unspecified) | 19.1% (inactive)
20 | NC(N)=NS(=O)(=O)c1ccc(N)cc1 | 1.18% (inactive)
21 | C[C@H]1[C@H](NC(=O)/C(=N/OC(C)(C)C(=O)O)c2csc(N)n2)C(=O)N1S(=O)(=O)O (stereo in doubt) | -19.8% (inactive)
